Consider 21 compounds from ChEMBL document CHEMBL4513146, “CO-ADD screening of Karazin Kharkiv National University (Ukraine) compounds”.

Each structure is given as a SMILES string. Potency and affinity values are given separately.

Experiment [1] relates to Staphylococcus aureus. Particulars: Concentration 32 ug.mL-1;; ASSAY_TEST Inhibition of Bacterial Growth; detection method Absorption (OD600); MEDIA CAMHB; plate type 384well; NBS; CORNING #3640; time 18 hr.
In experiment [2] the test system is Escherichia coli. Particulars: Concentration 32 ug.mL-1;; ASSAY_TEST Inhibition of Bacterial Growth; detection method Absorption (OD600); MEDIA CAMHB; plate type 384well; NBS; CORNING #3640; time 18 hr.

For the compound `O=C(CSc1nnc2c(=O)n(-c3ccccc3)ccn12)Nc1ccc2c(c1)OCCO2`, the results for the Inhibition in experiment [1] and in experiment [2] were 8.84% and -1.03%, respectively.
In the same order, the values of `CCOc1ccc(-n2ccn3c(SCC(=O)Nc4cccc(CC)c4)nnc3c2=O)cc1` are -2.86% and -8.29%.
As for `Cc1ccc(-c2cc3c4nn(CC(=O)Nc5ccc6c(c5)OCCO6)c(=O)n4ccn3n2)cc1C`, the values for the Inhibition in experiment [1] and in experiment [2] were 13.07% and -3.26%, respectively.
In the same order, the values of `O=C(CSc1nnc2c(=O)n(-c3cccc(F)c3)ccn12)NCCc1ccccc1` are -2.66% and -10.98%.
For `CCOC(=O)c1ccc(NC(=O)Cn2nc3c(SCc4ccc(Cl)cc4)nccn3c2=O)cc1`, the results for the Inhibition in experiment [1] and in experiment [2] were -2.95% and -14.83%, respectively.
Take `Cc1cccc(CN(c2ccc(C(C)C)cc2)S(=O)(=O)c2cccn3c(C)nnc23)c1`: the results for the Inhibition in experiment [1] and in experiment [2] were 5.76% and -1.18%, respectively.
In the same order, the values of `CCCc1nnc2c(=O)n(CC(=O)N3CCCc4ccccc43)c3ccccc3n12` are 2.88% and -3.24%.
Regarding `Cc1ccc(-n2ccn3c(=O)n(Cc4ccccc4)nc3c2=O)cc1C`, the Inhibition – broadly, the change of the read-out against control, counted positive when it falls – is on record as 5.93% in experiment [1] and -8.73% in experiment [2].
Regarding `COc1cccc(CNC(=O)CCc2nnc3ccc(-c4ccc(C)cc4)nn23)c1`, the Inhibition was 16.4% in experiment [1] and -0.37% in experiment [2].
In the same order, the values of `CCCn1c(=O)c2sccc2n2c(=O)n(CC(=O)c3cc(C)ccc3C)nc12` are 7.83% and 0.58%.
As to `O=c1n(Cc2cccc(C(F)(F)F)c2)nc2c(S(=O)(=O)N3CCCC3)cccn12`, the Inhibition in experiment [1] was 9.3%; in experiment [2] it was -1.06%.
Turning to `COc1ccc(NC(=O)CSc2nnc3c(=O)n(-c4ccc(Br)cc4)ccn23)cc1`, the results for the Inhibition in experiment [1] and in experiment [2] were 5.23% and 2.74%, respectively.
Turning to `CCOc1ccc(C(=O)Cn2nc3n(CCC(C)C)c(=O)c4sccc4n3c2=O)cc1`, the Inhibition in experiment [1] came out at 6.67%; in experiment [2] it was 3.25%.
Turning to `CCCCOc1ccc(-c2cc3c4nnc(SCC(=O)Nc5ccc(Cl)cc5)n4ccn3n2)cc1`, the Inhibition in experiment [1] is 6.59%; in experiment [2], -0.55%.
`O=c1n(Cc2nc(-c3ccc4c(c3)OCO4)no2)nc2ccc(-c3ccccc3)nn12`: the Inhibition in experiment [1] is recorded as -9.1%; in experiment [2], -9.98%.
For `CCOC(=O)C1CCN(c2nc3ccccc3n3c(=O)n(CC(=O)Nc4ccccc4F)nc23)CC1` the same measures were 2.72% and -5.37%.
On to `Cc1nnc2ccc(S(=O)(=O)N(Cc3ccccc3)c3cccc(F)c3)cn12`, for which the results for the Inhibition in experiment [1] and in experiment [2] were 2.5% and -6.96%, respectively.
Consider `COc1cccc(NC(=O)Cn2nc3ccc(SCc4ccc(Cl)cc4)nn3c2=O)c1`, for which the figures for the Inhibition in experiment [1] and in experiment [2] were -4.03% and 0.27%, respectively.
Consider `Cc1ccc(-c2ccc3nn(CC(=O)Nc4ccc(C(C)C)cc4)c(=O)n3n2)cc1C`, for which the Inhibition in experiment [1] was -10.47%; in experiment [2] it was -13.87%.
In the same order, the values of `COc1ccc(NC(=O)Cn2nc3c(SC4CCCCC4)nccn3c2=O)cc1OC` are 4.77% and -3.78%.
Turning to `NC(=O)Cn1nc2n(CCC(=O)NC3CCCCC3)c(=O)c3ccccc3n2c1=O`, the values for the Inhibition in experiment [1] and in experiment [2] were 4.99% and 0.77%, respectively.
